Where a name gives a salt, the structure may show the parent alone.
Key:
Conditions in all cases: incubation time: 27 h, anaerobic, 37 °C;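 for the amine columns active = adjusted P below 0.05 in both replicates with a change the same way and a mean fold change under 0.8 or over 1.25; inactive = the rest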
[1] = tested on: Clostridium sporogenes DSM 1664; assay: growth (OD595) fold change vs plate DMSO controls (fold change (ratio)); higher = more growth
Procedure, shortened: (§1)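 Growth is the fold change relative to the median of plate DMSO controls. Readings came from anaerobic mGAM cultures in 96-well plates grown for 27 h at 37 °C and read at 595 nm. They were blank-subtracted, corrected for compound background with 20 µM compound solutions in water, and converted to OD with a calibration factor of 5. Values are means of 2 biological replicates, and fold changes above 1.5 were set to NA.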

Escherichia coli IAI1 [2] = assay: as above
Procedure, shortened: as §1

[3] = tested on: Klebsiella aerogenes DSM 30053; assay: as above
Procedure, shortened: as §1

[4] = tested on: Ruminococcus gnavus DSM 108212; assay: as above
Procedure, shortened: as §1

[5] = tested on: Klebsiella aerogenes DSM 30053; assay: fold change of Histamine concentration vs plate DMSO controls (fold change (ratio)); higher = more amine produced, active = hit call of the paper (significant change in both replicates, either direction)
Procedure, shortened: (§2)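 Each value is the fold change relative to DMSO-only wells on the same plate. Four gut bacterial strains were grown anaerobically in mGAM at 37 °C for 27 h in 80 µL wells, starting at OD 0.1 before a 1:1 dilution, with compounds at 20 µM final (sweeteners 50 µM). Whole cultures were extracted with cold acetonitrile/methanol containing 0.1% formic acid, centrifuged, and amines were quantified by LC–triple-quadrupole MS (dynamic MRM) against external calibration curves with within-batch drift correction. Values are means of 2 biological replicates.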

[6] = tested on: Clostridium sporogenes DSM 1664; assay: fold change of Tryptamine concentration vs plate DMSO controls (fold change (ratio)); higher = more amine produced, active = hit call of the paper (significant change in both replicates, either direction)
Procedure, shortened: as §2

[7] = tested on: Ruminococcus gnavus DSM 108212; assay: as above
Procedure, shortened: as §2

Escherichia coli IAI1 [8] = assay: fold change of Putrescine concentration vs plate DMSO controls (fold change (ratio)); higher = more amine produced, active = hit call of the paper (significant change in both replicates, either direction)
Procedure, shortened: as §2

[9] = tested on: Klebsiella aerogenes DSM 30053; assay: as above
Procedure, shortened: as §2

Escherichia coli IAI1 [10] = assay: fold change of Cadaverine concentration vs plate DMSO controls (fold change (ratio)); higher = more amine produced, active = hit call of the paper (significant change in both replicates, either direction)
Procedure, shortened: as §2

[11] = tested on: Klebsiella aerogenes DSM 30053; assay: as above
Procedure, shortened: as §2

[12] = tested on: Ruminococcus gnavus DSM 108212; assay: fold change of 2-Phenylethylamine concentration vs plate DMSO controls (fold change (ratio)); higher = more amine produced, active = hit call of the paper (significant change in both replicates, either direction)
Procedure, shortened: as §2

Row | Structure (SMILES) | growth [1] | growth (Escherichia coli IAI1 [2]) | growth [3] | growth [4] | fold change of Histamine concentration [5] | fold change of Tryptamine concentration [6] | fold change of Tryptamine concentration [7] | fold change of Putrescine concentration (Escherichia coli IAI1 [8]) | fold change of Putrescine concentration [9] | fold change of Cadaverine concentration (Escherichia coli IAI1 [10]) | fold change of Cadaverine concentration [11] | fold change of 2-Phenylethylamine concentration [12]
1 | COc1ccccc1N1CCN(CCCCNC(=O)c2ccc3ccccc3c2)CC1 (20 µM) | 0.826 | 0.976 | 0.969 | 0.893 | 0.972 (inactive) | 1.13 (inactive) | 1.08 (inactive) | 1.04 (inactive) | 0.962 (inactive) | 0.795 (inactive) | 1.02 (inactive) | 1.3 (inactive)
2 | CCCOc1ccccc1-c1nc2[nH]nnc2c(=O)[nH]1 [Zaprinast] (20 µM) | 1.03 | 0.972 | 1 | 1.2 | 0.988 (inactive) | 1.01 (inactive) | 1.01 (inactive) | 0.969 (inactive) | 1 (inactive) | 0.974 (inactive) | 1 (inactive) | 1.06 (inactive)
3 | Nc1nc2ccc(OC(F)(F)F)cc2s1 [Riluzole hydrochloride] (20 µM) | 0.972 | 0.95 | 1.06 | 0.998 | 1.08 (inactive) | 0.945 (inactive) | 0.96 (inactive) | 0.97 (inactive) | 0.988 (inactive) | 0.987 (inactive) | 0.983 (inactive) | 0.968 (inactive)
